Key:
Assay in all cases: growth AUC relative to DMSO control (median of replicates) (fraction); higher = more growth (less inhibition), active = hit call of the paper
Conditions in all cases: 20 µM; 24 h;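 active = AUC reduced over 20% with Padj below 0.05 in at least 2 of 3 replicates; inactive = otherwise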
Akkermansia muciniphila = test system: Akkermansia muciniphila
In short: (§1)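 OD600 was recorded every hour for 24 h in anaerobic monocultures of gut bacteria kept at 37 °C in mGAM, seeded at OD600 0.05 and given 20 µM compound in 1% DMSO. The area under each growth curve was scaled to the plate median of solvent-only wells, or to row and column medians for the industrial chemical plate. Before this step, the minimum OD was set to 0. Reported values are medians of three biological replicates run on separate days.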

Bacteroides caccae = test system: Bacteroides caccae
In short: as §1

Bacteroides clarus = test system: Bacteroides clarus
In short: as §1

Bacteroides dorei = test system: Bacteroides dorei
In short: as §1

Bacteroides stercoris = test system: Bacteroides stercoris
In short: as §1

[1] = test system: Bacteroides thetaiotaomicron
In short: as §1

Bacteroides uniformis = test system: Bacteroides uniformis
In short: as §1

[2] = test system: Bifidobacterium longum subsp. longum
In short: as §1

Clostridium difficile = test system: Clostridium difficile
In short: as §1

Collinsella aerofaciens = test system: Collinsella aerofaciens
In short: as §1

Measured: growth AUC

CCCCCCCC/C=C\CCCCCCCCCCCC(=O)O
inactive: Akkermansia muciniphila 1.05 | Bacteroides caccae 1.01 | Bacteroides clarus 1.02 | Bacteroides dorei 0.995 | Bacteroides stercoris 1.01 | [1] 1.02 | Bacteroides uniformis 1.01 | [2] 0.902 | Clostridium difficile 1 | Collinsella aerofaciens 0.983

CCOc1ccc(C2(C(=O)OC(C#N)c3cccc(Oc4ccccc4)c3)CC2(Cl)Cl)cc1 (stereo not given)
inactive: Akkermansia muciniphila 1.08 | Bacteroides caccae 0.968 | Bacteroides clarus 1.02 | Bacteroides dorei 0.94 | Bacteroides stercoris 1.04 | [1] 0.993 | Bacteroides uniformis 0.957 | [2] 0.911 | Clostridium difficile 1.01 | Collinsella aerofaciens 0.982

O.O.O=[N+]([O-])c1ccc([O-])cc1.[Na+]
inactive: Akkermansia muciniphila 1.02 | Bacteroides caccae 0.999 | Bacteroides clarus 1 | Bacteroides dorei 0.988 | Bacteroides stercoris 1.09 | [1] 1.02 | Bacteroides uniformis 0.989 | [2] 1.08 | Clostridium difficile 1.04 | Collinsella aerofaciens 1.02

CC(C)CCCCCOC(=O)C(C)Oc1ccc(Cl)cc1Cl (stereo not given)
inactive: Akkermansia muciniphila 1.14 | Bacteroides caccae 1 | Bacteroides clarus 1.03 | Bacteroides dorei 0.954 | Bacteroides stercoris 0.966 | [1] 1.04 | Bacteroides uniformis 0.992 | [2] 0.969 | Clostridium difficile 1.06 | Collinsella aerofaciens 1.02

Source: the supplement of paper PMC12669032
